Experimental data taken from PubChem BioAssay (EPA / NIEHS).
Calls of active or inactive are those of the source. Rule for the calls: active = hit-call score of the fitted dose curve at least 0.9, where 1 is the maximum; inactive = score below 0.9.

read-out: Cyclin Dependent Kinase Inhibitor 1A (CDKN1A), CDKN1A (gene 1026); test: LTEA_HepaRG_CDKN1A: Life Technologies and Expression Analysis (LTEA) Assay for Cyclin Dependent Kinase Inhibitor 1A (CDKN1A) using HepaRG (AID 2283450); settings: mRNA level, 48 h; actives raise or lower the signal
Protocol: LTEA_HepaRG is a cell based, multiplexed-readout assay that uses HepaRG, a human liver cell line, with measurements taken at 48 hours after chemical dosing on a 96-well plate.LTEA_HepaRG_CDKN1A is one of 102 assay component(s) measured in the LTEA HepaRG cell culture assay. It is a marker of Cell proliferation, survival, death.Data from the assay component LTEA_HepaRG_CDKN1A was analyzed into 1 endpoint. This assay endpoint, LTEA_HepaRG_CDKN1A, was analyzed with bidirectional fitting relative to DMSO as the negative control and baseline of activity. Using a type of inducible reporter, measures of mRNA induction for gain or loss-of-signal activity can be used to understand regulation of transcription factor activity. To generalize the intended target to other relatable targets, this assay endpoint is annotated to the cell cycle intended target family, where the subfamily is Cell proliferation, survival, death.
A total of 1060 chemcials from the ToxCast library were tested in eight-point concentration-response experiments. Cell culture and cytotoxicity assays were conducted at Thermo Fisher Scientific's Custom Services facility (Madison, WI). A single lot of human HepaRG cells (Thermo Fisher Scientific, Frederick, MD) was used for the cell culture experiments. 96-well format collagen type I coated plates of human HepaRG cells were prepared using established methods. Briefly, cryopreserved HepaRG cells were thawed, plated at a density of approximately 100,000 cells/well in HepaRG Thaw, Plate, and General Purpose media (HPRG770, Thermo Fisher Scientific), and incubated for 48 hours. 0.5% DMSO was selected as vehicle control to balance the requisite need of DMSO in HepaRG cultures to maintain differentiation (for example, baseline metabolism, proportions of hepatocytes vs. cholangiocytes), while enabling further hepatic receptor pathway activation (for example, PXR and CAR) in response to chemical exposure. 48 hours after plating, the culture medium was replaced with HepaRG Serum-Free Incudtion Media. Cells were exposed to each test chemical in duplicate and maintained in CO2 incubators for another 48 hours. Chemical plates were thawed to room temperature and 200x concentrations of treatment groups were prepared. 8-point conentration-reponse curves were made with the highest exposure at 100 uM, followed by half-log dilutions, all in 0.5% DMSO. Each test plate contained variouse controls, induction positive controls (1mM phenobarbital), cytotoxicity positive controls ([…] aflatoxin B1), vehicle controls (0.5% DMSO), and total lysis controls (0.5% DMSO). Cell morphology images were taken using an Essen IncuCyte FLR automated microscope, with six 96-well plates imaged in about 24 minutes. Images were captured and exported and JPEG files. Spent culture media was transfered to black-well plates for the LDH assay, and remaining media was sorted at -80 C for later use. Cells were treated with RLT buffer and frozen until shipped for gene expression analysis. Total RNA was isolated from the cell suspension in 75 uL of Buffer RLT (Qiagen, Germantown, MD 20874) by Quintiles/Expression Analysis (Durham, NC) using a custom isolation procedure. Total RNA from each plate well was transferred to a preamplification plate. Fluidigm's 96.96 Dynamic ArrayTM (Fluidigm, Amsterdam, the Netherlands) technology was used for gene expression analyses by quantitative reverse transcription polymerase chain reaction (qRT-PCR, performed by Quintiles/Expression Analysis, Durham, NC)89. Standard TaqManTM Assays (Applied Biosystems/ThermoFisher Scientific, Foster City, CA) were used to assess the expression of 93 genes selected based on their selectivity and sensitivity to important hepatic receptors known to be modulated by environmental chemicals; importance in human hepatocyte functionality; and hepatotoxicity. […]

Compound | outcome | AC50
Oc1cccc2cccnc12 | inactive | –
CCC(=O)C(CC(C)N(C)C)(c1ccccc1)c1ccccc1 (stereo unspecified) | inactive | –
CCOP(=S)(OCC)SCSP(=S)(OCC)OCC | inactive | –
CCN1CCC2(CC1)COc1cc3c(cc12)N(C(=O)c1ccc(-c2ccc(-c4nnc(C)o4)cc2C)cc1)CC3 | – | 84.6 µM (active)
C=C(C)C(=O)[O][Sn]([CH2]CCC)([CH2]CCC)[CH2]CCC | inactive | –
CCC(C)(C)c1ccc(O)c(C(C)(C)CC)c1 | inactive | –
O=C(O)C(Cl)(Cl)Cl | inactive | –
CCCCCCCCc1ccc(O)cc1 | inactive | –
CC(C)(c1ccccc1)c1ccc(O)c(C(C)(C)c2ccccc2)c1 | inactive | –
Cn1sc(Cl)cc1=O | inactive | –
CC(=O)[O][Hg][c]1ccccc1 | – | 0.174 µM (active)
C=CC(=O)OCCCCCC(C)C | inactive | –
O=C(O)C(F)(F)C(F)(F)C(F)(F)C(F)(F)C(F)(F)C(F)(F)C(F)(F)C(F)(F)C(F)(F)C(F)(F)F | inactive | –
COc1cc(-c2ccc(N)c(OC)c2)ccc1N | inactive | –
CC(C)(OO)c1ccccc1 | inactive | –
ClCC(Cl)CCl | inactive | –

Compound | outcome | AC50
NC(=O)O | inactive | –
CC12CC1(C)C(=O)N(c1cc(Cl)cc(Cl)c1)C2=O (stereo unspecified) | inactive | –
O=[N+]([O-])c1ccc(O)c([N+](=O)[O-])c1 | – | 12.4 µM (active)
O=C(Nc1ccc2[nH]ccc2c1)c1cc2cc(F)ccc2n1Cc1cccc(F)c1 | inactive | –
CN(C)N=O | inactive | –
O=C(O)C(F)(F)C(F)(F)C(F)(F)C(F)(F)C(F)(F)C(F)(F)F | inactive | –
O=C1C2(Cl)C3(Cl)C4(Cl)C(Cl)(Cl)C5(Cl)C3(Cl)C1(Cl)C5(Cl)C24Cl (stereo unspecified) | – | 93 µM (active)
ClC1(Cl)C2(Cl)C3(Cl)C4(Cl)C(Cl)(Cl)C5(Cl)C3(Cl)C1(Cl)C5(Cl)C24Cl (stereo unspecified) | inactive | –
CCOP(=S)(OCC)Oc1nc(Cl)c(Cl)cc1Cl | inactive | –
CC(C)(C)CC(C)(C)c1ccc(O)cc1 | inactive | –
C[C@@H]1C[C@@H]([C@H](O)CC2CC(=O)NC(=O)C2)C(=O)[C@@H](C)C1 | – | 13.2 µM (active)
O=c1[nH]c(=O)[nH]c(=O)[nH]1 | inactive | –
CC(C)(C)c1cc(O)ccc1O | inactive | –
Cc1ccccc1N | inactive | –
C[C@]12CCC(=O)C[C@@H]1CC[C@@H]1[C@@H]2CC[C@]2(C)[C@@H](O)CC[C@@H]12 | inactive | –
